Results reported in PubChem BioAssay (NCATS).
Several values for one entry are separate records, joined by “and”; a condition that tells them apart may be missing. Identical values can stand only once. Inconclusive results are not listed. Activity calls are given as the source filed them. Calls come from the whole dose curve; as a rule, active = well fitted activation curve with a large enough effect; inconclusive = small, poorly fitted or top-dose-only effect; inactive = no such curve, though single readings can be large or run the other way.

Biological target: Cellular tumor antigen p53 (Homo sapiens) (UniProt P04637)
Assay: Primary qHTS for small molecule compounds that upregulate eGFP-tagged delta133p53alpha (in N-terminal) cells. (AID 2060322); note: nearly all actives have a fitted effect of over 75% in size;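 for activation: cells pre-induced with doxycycline then dosed without doxycycline; series mostly up to about 56 µM; 0% = DMSO vehicle and 100% = reference activator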
Conditions: NCI-H358 eGFP-delta133p53alpha fluorescence, 24 h; activation: active compounds read high
Source text: Assay Development and Screening Technology
National Center for Advancing Translational Sciences (NCATS),
National Institute of Health (NIH), Rockville, Maryland
Cellular senescence (CS) is one of the hallmarks of aging and age-related diseases. Senescent cells are characterized by an irreversible growth arrest, an increase in senescence-associated beta-galactosidase (SA-beta-gal) activity and p16INK4a expression, an activation of the DNA damage response pathways, and the emergence of a senescence-associated secretory phenotype (SASP).
Delta133p53alpha, a human/primate-specific p53 protein isoform, delays or inhibits the induction of CS and SASP in various types of human cells, including progeria-derived fibroblasts, primary normal astrocytes, and CD8+ T lymphocytes. Induction of delta133p53alpha with small molecule compounds may provide therapeutic opportunities for inhibition of senescence/SASP-associated pathologies in progeria syndromes, astrocyte-mediated neuroprotection in neurodegenerative diseases, and possibly prevention and treatment of a wider range of senescence- and aging-associated diseases.
Here we report the development and validation of a cell-based quantitative high throughput screening (qHTS) assay in 1,536-well format. This qHTS assay uses the NCI-H358 cell line with doxycycline-inducible expression of enhanced green fluorescent protein (eGFP)-tagged delta133p53alpha, which allows efficient and highly quantitative measurement of the protein levels.
PROTOCOL TABLE (as described by Inglese J, Shamu CE and Guy RK. 2007)
SEQUENCE No. (e.g., 1, 2, 3, etc.); […] (e.g., Cells, Incubation, Reagent, etc.); VALUE; DESCRIPTION.
1; Cells; 4uL; 800 doxycycline treated cells / well in doxycycline-free media, 1536-well black, clear-bottom low base Aurora microplates.
2; Compounds; 23 nL; Kalypsis pin tool (Wako) equipped with 1536-well pin heads, 5-azacytidine positive control.
3; Incubation; 24 hr; 37C, 5% CO2; 95% relative humidity.
4; Aspiration; 1x; BioTek EL406 washer dispenser (Agilent).
5; Fixing; 3.5% paraformaldehyde, BioTek EL406 washer dispenser (Agilent).
6; Washing; 1x PBS; BioTek EL406 washer dispenser (Agilent).
7; Nuclei staining; 1:1000 dilution of Hoechst 33342 (Thermofisher), BioTek EL406 washer dispenser (Agilent).
8; Incubation; 20 min; in the dark at room temperature.
9; Washing; 2x, 1x PBS (ThermoFisher), BioTek EL406 washer dispenser (Agilent).
10; Reagent; 10 uL; 1x PBS per well, sealed with clear adhesive tape.
NOTES (numbers refer to sequence numbers above).
1. NCI-H358 cells expressing eGFP-tagged delta133p53alpha were grown in T75 culture flasks and treated with doxycycline for 24h, at 10 ng/ml for eGFP-D133p53a cells (N-terminal cell) and 100 ng/ml for D133p53a-eGFP cells (C-terminal cells). Cells were trypsinized, counted using a Counted 3 Automated Cell Counter (Thermo Fisher), and diluted to a concentration of 200,000 cells/ml. A Multidrop Combi Reagent Dispenser (ThermoFisher) was used to dispense 800 cells/well in […] of doxycycline-free media, into 1536-well black/clear bottom low base plates (AuroraMicroplates).
2. After plating cells, 23 nl of compound library, DMSO vehicle control or positive control (5-azacytidine) were transferred by Pin Tool (Wako). The plate map layout was the same for each plate: (column 1) non-doxycycline treated cells + DMSO vehicle control; (column 2) doxycycline treated cells + DMSO vehicle control baseline; (column 3) doxycycline treated cells + positive control 57.5 uM final concentration 5-azacytidine; (column 4) doxycycline treated cells + serial dilution of 5-azacytidine, 16-point 1:2 titration spanning 1.8 nM to […] final concentration; (columns 5-48) doxycycline treated cells + titration of library compounds.
3. Cells were incubated at 37 °C, 5 % CO2, 95% RH with breathable metal lid for 24h.
4-10. […] After two washes, 10 ul of 1X PBS (Thermo Fisher) was dispensed to each well. Clear adhesive plate seals (VWR) were applied and plates stored at 4 °C.
11. […]
Potency is the fitted concentration of half-maximal effect.

Cellular tumor antigen p53 (Homo sapiens), sequence (P04637 whole entry, looked up): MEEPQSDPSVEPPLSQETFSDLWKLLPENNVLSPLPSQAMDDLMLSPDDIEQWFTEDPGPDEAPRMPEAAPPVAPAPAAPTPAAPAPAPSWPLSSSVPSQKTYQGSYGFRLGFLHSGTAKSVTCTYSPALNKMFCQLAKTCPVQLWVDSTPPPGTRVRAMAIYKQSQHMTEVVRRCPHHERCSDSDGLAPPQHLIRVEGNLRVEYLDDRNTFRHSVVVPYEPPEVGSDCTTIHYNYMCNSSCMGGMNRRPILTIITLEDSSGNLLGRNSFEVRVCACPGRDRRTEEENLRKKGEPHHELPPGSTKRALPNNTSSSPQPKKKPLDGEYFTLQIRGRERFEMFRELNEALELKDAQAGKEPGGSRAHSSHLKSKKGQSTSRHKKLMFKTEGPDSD

SMILES	activation	Potency
COc1ccc(CNC(=O)c2sc3nc(C)cc(C)c3c2N)cc1	-8.11% (inactive)	–
OC[C@H]1O[C@@H](OCc2ccccc2)[C@H](O[C@@H]2OC[C@@H](O)[C@H](O)[C@H]2O)[C@@H](O)[C@@H]1O	-14.3% (inactive)	–
O=C(O)C[C@H](O)C[C@H](O)C=Cc1c(C2CC2)nc2ccccc2c1-c1ccc(F)cc1	-5.06% (inactive)	–
C[C@@H]1O[C@@H](O[C@@H]2[C@@H](O)[C@H](O[C@H]3[C@H](O[C@H]4CC[C@@]5(C)C(CC[C@]6(C)C5CC=C5[C@@H]7CC(C)(C)CC[C@]7(C(=O)O[C@@H]7O[C@H](CO)[C@@H](O)[C@H](O)[C@H]7O)CC[C@]56C)C4(C)C)O[C@H](C(=O)O)[C@@H](O)[C@@H]3O)OC[C@H]2O)[C@H](O)[C@H](O)[C@H]1O (stereo not given in full)	-27.5% (inactive)	–
CC[C@@]1(O)C(=O)OCc2c1cc1n(c2=O)Cc2cc3c(CN(C)C)c(O)ccc3nc2-1	–	24.6 µM (active) and 3.38 µM (active)
C[C@@H]1CC=CC=CC=CC=C[C@@H](O[C@@H]2O[C@H](C)[C@@H](O)[C@H](N)[C@H]2O)C[C@@H]2O[C@](O)(C[C@@H](O)C[C@@H]3O[C@@H]3C=CC(=O)O1)C[C@H](O)[C@@H]2C(=O)O	-2.86% (inactive)	–
CCCCCCCCCCC[C@@H](C[C@@H]1OC(=O)[C@H]1CCCCCC)OC(=O)[C@H](CC(C)C)NC=O	2.82% (inactive)	–
C=CC/C=C\C/C=C\CCCCCCCc1cccc(O)c1C(=O)O	8.04% (inactive)	–
CCOC(=O)N1CCN([N+]([O-])=NOc2cc(ON=[N+]([O-])N3CCN(C(=O)OCC)CC3)c([N+](=O)[O-])cc2[N+](=O)[O-])CC1	5.87% (inactive)	–
C=C1CC[C@H]2[C@@](C)(CCC(O)[C@@]2(C)CO)[C@@H]1C/C=C(/C(=O)O)C(O)CO (stereo not given in full)	-16.1% (inactive)	–
CN(C)CCn1nnnc1SCC1=C(C(=O)O)N2C(=O)[C@@H](NC(=O)Cc3csc(N)n3)[C@H]2SC1	-0.565% (inactive)	–
COc1cc2c(Nc3ccc(Cl)c(Cl)c3F)ncnc2cc1OCC1C[C@@H]2CN(C)C[C@@H]2C1 (stereo not given in full)	–	13.5 µM (active) and 19.3 µM (active)
CC(COc1ccccc1)N(CCCl)Cc1ccccc1 (stereo not given)	-9.21% (inactive) and 7.69% (inactive)	–
Oc1ccc(C2CCN(c3ccnc4ccccc34)CC2)cc1O	25.9% (inactive)	–
CC(O)c1cc(C(=O)N[C@@H](C)Cn2ccc(-c3ccc(C#N)c(Cl)c3)n2)n[nH]1 (stereo not given in full)	1% (inactive)	–
CCCCCCCCCCCCCCCCCC(=O)O	24.3% (inactive)	–
CCCCC(CC)COC(=O)C(C#N)=C(c1ccccc1)c1ccccc1 (stereo not given)	-10.7% (inactive) and -6.01% (inactive)	–
CCCNCC(O)COc1ccccc1C(=O)CCc1ccccc1 (stereo not given)	15% (inactive) and -5.02% (inactive) and 3.52% (inactive)	–
CCN1CCC[C@@H]1CNC(=O)c1ccc2c(c1)NC(=O)c1cccc(C)c1S2	19.7% (inactive)	–
CNC1[C@H](O)C(O[C@@H]2C(O)C(O[C@H]3O[C@H]([C@@H](C)NC)CC[C@H]3N)[C@@H](N)C[C@H]2N)OC[C@]1(C)O (stereo not given in full)	-1.3% (inactive)	–

SMILES	activation	Potency
CC(C)=CCC[C@](C)(O)[C@H]1CC[C@]2(C)[C@@H]1[C@H](O)CC1[C@@]3(C)CC[C@H](O)C(C)(C)[C@@H]3[C@@H](O[C@@H]3O[C@H](CO)[C@@H](O)[C@H](O)[C@H]3O[C@@H]3O[C@H](CO)[C@@H](O)[C@H](O)[C@H]3O)C[C@]12C (stereo not given in full)	-11.6% (inactive)	–
C=C1CC2OC(=O)C(COC)C2C(OC(=O)/C(C)=C\C)CC2(C)OC1=CC2=O (stereo not given)	–	14.8 µM (active)
CCc1c(Cl)c(O)c(Cl)c(O)c1C(=O)O[C@H]1[C@H](O)[C@H](OC)[C@H](OC/C2=C\C=C\C[C@H](O)/C(C)=C\[C@H](CC)[C@@H](O[C@@H]3OC(C)(C)[C@@H](OC(=O)C(C)C)[C@H](O)[C@@H]3O)/C(C)=C/C(C)=C/C[C@@H]([C@@H](C)O)OC2=O)O[C@@H]1C	-0.333% (inactive)	–
COc1cc2ncc(-c3ccccc3)nc2cc1OC	-16.1% (inactive)	–
NC(=O)NNc1ccccc1	0.565% (inactive)	–
CC(C)(C)NC[C@H](O)COc1cccc2c1CCCC2=O	8.47% (inactive)	–
C/C=C(\C)C(=O)OC1C=C(C)CC(OC(=O)c2ccc(O)cc2)C2C1(C)CCC2(O)C(C)C (stereo not given)	-7.63% (inactive)	–
C[C@@H]1O[C@@H](O[C@H]2[C@H](O)[C@@H](O[C@@H]3O[C@H](CO)[C@@H](O)[C@H](O[C@@H]4O[C@H](CO)[C@@H](O)[C@H](O)[C@H]4O)[C@H]3O)[C@H](O[C@H]3CC[C@@]4(C)C(=CC[C@@H]5C4CC[C@@]4(C)C5C[C@@H]5OC6(CC[C@@](C)(CO[C@@H]7O[C@H](CO)[C@@H](O)[C@H](O)[C@H]7O)O6)[C@@H](C)[C@@H]54)C3)O[C@@H]2CO)[C@H](O)[C@H](O)[C@H]1O (stereo not given in full)	-25.2% (inactive)	–
COC1CC(OC2CCC3(C)C(=CCC4C3CCC3(C)C(C(C)O)CCC43O)C2)OC(C)C1OC1OC(C)C(OC2OC(COC3OC(COC4OC(CO)C(O)C(O)C4O)C(O)C(O)C3O)C(O)C(O)C2O)C(OC)C1O (stereo not given)	-23.7% (inactive)	–
C[C@]12CC[C@@H]3c4ccc(OC(=O)c5ccccc5)cc4CC[C@H]3[C@@H]1CC[C@@H]2O	14.3% (inactive)	–
O=c1cc(N2CCN(c3cccc(C(F)(F)F)c3)CC2)[nH]c(=O)n1C1CCCCC1	25% (inactive)	–
N[C@@]1(C(=O)O)CC[C@H]2[C@H](C(=O)O)[C@H]21	-12.3% (inactive)	–
COc1cc(OC)nc(O[C@H](C(=O)O)C(OC)(c2ccccc2)c2ccccc2)n1	-22% (inactive)	–
COC(=O)c1cc(Br)cnc1N1CCC(NC2CCCCC2)C(O)C1 (stereo not given)	-10.3% (inactive)	–
CC(C)C1=CC2C(CC[C@]2(C)O)[C@](C)(O)CC1 (stereo not given in full)	-6.25% (inactive)	–
CN1CCN(C2Cc3ccccc3Sc3ccc(Cl)cc32)CC1 (stereo not given)	-14.1% (inactive)	–
CC(=O)O[C@H]1CC[C@@]2(CI)C(=CC[C@@H]3[C@@H]2CC[C@]2(C)[C@@H]([C@H](C)CCCC(C)C)CC[C@@H]32)C1	21.7% (inactive)	–
O=C(O)c1ccnc(-c2cc(C(=O)NCCc3ccccc3)ccn2)c1	4.47% (inactive)	–
NC(=O)c1cccc(-c2cc(Nc3ccc(OC(F)(F)F)cc3)ncn2)c1	-25.2% (inactive) and 10.7% (inactive)	–
CC(=CC(=O)Nc1ccccc1C(=O)O)c1ccc2ccccc2c1	-15.6% (inactive)	–
